Records with an inconclusive call do not appear. Where a call stands in place of a potency, no number is given. Activity calls are given as the source filed them. The call rests on the fitted dose curve; in most records, active means well fitted activation curve with a large enough effect; inconclusive means small, poorly fitted or top-dose-only effect; inactive means flat fitted curve, though single readings scatter.
Assay: qHTS for Inhibitors of Cell Surface uPA Generation: FP59 Counterscreen for Cherry-picked Compounds
Conditions: FP59 anthrax toxin cytotoxicity counterscreen, cells; series mostly up to 115 µM

Row | SMILES | Potency
1 | CCOc1ccc(C(=O)NCC(=O)N2CCN(C/C=C/c3ccccc3)CC2)cc1OCC | inactive
2 | CC(=O)Nc1sc(C)c(C)c1C(=O)OCC(=O)NC(C)c1ccccc1 (centres undefined) | inactive
3 | COCc1c(C(=O)Nc2nc(C)cs2)oc2ccccc12 | inactive
4 | Cc1ccsc1/C=C(\C#N)C(=O)NC1CCS(=O)(=O)C1 (centres undefined) | inactive
5 | COc1ccc(N2CCN(S(=O)(=O)c3ccc4c(c3)NC(=O)CS4)CC2)cc1 | inactive
6 | COc1ccc(C(=O)NC(=S)Nc2ccc(NC(=O)c3ccco3)cc2)cc1[N+](=O)[O-] | inactive
7 | O=C(O)CCCC(=O)NCCCCc1ccccc1 | inactive
8 | CCCCNc1c(-c2ccc(-c3cccc(Cl)c3)cc2)nc2ccccn12 | inactive
9 | CCC(CC)Nc1ccc(C(CC(N)=O)NC(=O)Cc2ccc(Br)cc2)cc1[N+](=O)[O-] (centres undefined) | inactive
10 | CCOc1ccccc1CN1CCCC(CNS(=O)(=O)c2ccc(OC)cc2)C1 (centres undefined) | inactive
11 | O=C(Nc1ccc(N2CCOCC2)cc1)c1ccc(Cl)c(S(=O)(=O)N2CCCC2)c1 | inactive
12 | C=C(C)C(=O)O[C@H]1C/C(C)=C\C(=O)/C=C(\C)[C@H](O)[C@@H]2OC(=O)C(=C)[C@@H]21 | inactive
13 | CN(C)c1cccc(Oc2nc3c(c(=O)n(C)c(=O)n3C)n2C)c1 | inactive
14 | O=C(CCS(=O)(=O)c1ccc2c(c1)NC(=O)CS2)NCCc1ccc(Cl)cc1 | inactive
15 | C[C@@H](C(=O)Nc1ccc2ccccc2c1)[C@@H]1C[C@@]1(C)[C@@H](NC(=O)c1cccnc1)c1ccccc1 | inactive
16 | C[n+]1c2cc(N)ccc2cc2ccc(N)cc21 | inactive
17 | CCCNC(=O)C1CCC(CNS(=O)(=O)c2ccc3c(c2)CC(C)N3C(C)=O)CC1 (centres undefined) | inactive
18 | COc1cccc(C2CC(c3ccc(C)cc3)n3ncnc3N2)c1 (centres undefined) | inactive
19 | CCN(CC)S(=O)(=O)c1ccc(NC(=S)Nc2ccc(F)cc2)cc1 | inactive
20 | COc1ccc(-c2sc3ccccc3c2C#CCO)cc1 | inactive
21 | Cc1ccc(S(=O)(=O)NCC(=O)OC(C)C(=O)NCc2ccc3c(c2)OCO3)cc1 (centres undefined) | inactive
22 | COc1ccc(C(=O)OCC(=O)N(C)C2CCS(=O)(=O)C2)cc1S(=O)(=O)N(C)Cc1ccccc1 (centres undefined) | inactive
23 | CCOC(=O)C1CCN(C(=O)COC(=O)c2c(C)c(CC)nc3ccccc23)CC1 | inactive
24 | C=CCOC(=O)C1=C[C@H](c2ccc(C(F)(F)F)cc2)[C@@H](CCCO)[C@H](OCC)O1 | inactive

Reference: PubChem BioAssay AID720517 (National Center for Advancing Translational Sciences (NCATS), 2013)
